36 compounds from ChEMBL document CHEMBL3433997, “St. Jude Leishmania screening dataset” (2016) can be followed below.

Format in all cases: functional
Experiment [1] has as its target Solute carrier family 2, facilitated glucose transporter member 1 (Homo sapiens) (UniProt P11166). In words: ST_JUDE_LEISH: Cytotoxicity at 2uM final concentration against transgenic Leishmania Mexicana promastigotes LmGLUT1 that are glucose transport deficient and complemented with the human glucose transporter GLUT1. Activity is measured by DNA content using SYBR green in vitro.

The target of experiment [2] is Hexose transporter 1 (Plasmodium falciparum) (UniProt O97467). In words: ST_JUDE_LEISH: Cytotoxicity at 2uM final concentration against transgenic Leishmania Mexicana promastigotes LmPfHT that are glucose transport deficient and complemented with the Plasmodium falciparum hexose transporter. Activity is measured by DNA content using SYBR green in vitro.
For experiment [3], the target named is Glucose transporter (Leishmania mexicana) (UniProt O61059). In words: ST_JUDE_LEISH: Cytotoxicity at 2uM final concentration against transgenic Leishmania Mexicana promastigotes LmGT2 that are glucose transport deficient and complemented with the L. Mexicana glucose transporter 2. Activity is measured by DNA content using SYBR green in vitro.

Sequence of Solute carrier family 2, facilitated glucose transporter member 1 (Homo sapiens) (P11166 whole entry): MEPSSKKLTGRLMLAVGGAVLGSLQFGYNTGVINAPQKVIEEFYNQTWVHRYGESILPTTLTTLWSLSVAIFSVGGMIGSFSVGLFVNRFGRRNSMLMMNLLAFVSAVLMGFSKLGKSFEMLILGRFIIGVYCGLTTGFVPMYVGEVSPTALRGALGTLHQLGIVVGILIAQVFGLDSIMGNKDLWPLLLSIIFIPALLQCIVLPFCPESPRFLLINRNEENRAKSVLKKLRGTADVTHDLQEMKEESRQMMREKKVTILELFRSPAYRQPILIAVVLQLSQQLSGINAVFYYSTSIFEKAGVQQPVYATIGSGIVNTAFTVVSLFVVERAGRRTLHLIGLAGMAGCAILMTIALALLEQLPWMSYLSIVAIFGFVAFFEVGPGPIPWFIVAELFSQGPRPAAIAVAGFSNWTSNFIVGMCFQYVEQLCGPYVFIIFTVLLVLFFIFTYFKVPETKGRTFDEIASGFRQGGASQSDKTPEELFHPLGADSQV

Take `FC(F)(F)c1ccc(/C=C/c2cncnc2Nc2ccc3[nH]c(Cc4ccccc4)nc3c2)cc1`: the values for the inhibition in experiment [1], in experiment [2] and in experiment [3] were 4.97%, 6.03% and 3.94%, respectively.

Turning to `N#Cc1nc2ccc(OCCN(Cc3ccccc3C(F)(F)F)c3ccc(C#N)c(C(F)(F)F)c3)cc2s1`, the inhibition in experiment [1] stood at 9.32%; in experiment [2], 6.39%; in experiment [3], 8.4%.

As for `Fc1ccc(C=NN=c2cc[nH]c3ccccc23)cc1`, the inhibition is 11.7% in experiment [1], 13.4% in experiment [2] and 8.73% in experiment [3].

For `CCn1cc2c3c(cc(C(=O)N[C@@H](Cc4ccccc4)[C@H](O)CNC4CCOCC4)cc31)N(C)S(=O)(=O)CC2`, the inhibition in experiment [1] was 0.41%; in experiment [2], 0.29%; in experiment [3] it was 4.85%.

As to `COc1ccc2nc(C)cc(Nc3ccc(Oc4ccc(Br)c5ccccc45)c(Cl)c3)c2c1`, the inhibition worked out at 9.47% in experiment [1], 8.7% in experiment [2] and 3.21% in experiment [3].

Regarding `CN1CCCC(CN2CCN(Cc3cccc(-c4ccc(-c5nc6cc(C(F)(F)F)ccc6[nH]5)cc4)c3)CC2)C1` (stereo not drawn), the inhibition in experiment [1] was determined as 1.06%; in experiment [2] it was 0.64%; in experiment [3] it was 1.86%.

With `COc1ccc(CCn2c(=N)c(C(=O)NCc3ccc(C)cc3)cc3c(=O)n4ccccc4nc32)cc1`, the inhibition came out at 3.94% in experiment [1], 3.72% in experiment [2] and 3.95% in experiment [3].

For the compound `Brc1ccc(Nc2ccnc3cc(-c4nccs4)ccc23)cc1Oc1ccnc2cc(-c3nccs3)ccc12`, the inhibition in experiment [1] is 1.77%; in experiment [2], 2.1%; in experiment [3] it was -0.86%.

In the case of `FC(F)(F)c1cc(Nc2ncnc3ccc(Br)cc23)ccc1OCc1ccccc1`, the inhibition was found to be 6.39% in experiment [1], 3.97% in experiment [2] and 3.84% in experiment [3].

In the case of `N#Cc1ccc(-c2ccc(C(=O)NCCCCN3CCC(c4nc5ccccc5[nH]4)CC3)cc2)cc1`, the inhibition in experiment [1] came out at 2.16%; in experiment [2], 2.21%; in experiment [3], 2.69%.

Take `CN1C(C)(C)CC(NC(=O)c2ccc(-c3cc4cc(Cl)c(Cl)cc4[nH]3)o2)CC1(C)C`: the inhibition turned out to be 4.77% in experiment [1], 4.2% in experiment [2] and 6.1% in experiment [3].

For the compound `CCCc1ccc(N2C(N)=NC(N)=NC2(C)C)cc1`, the inhibition in experiment [1] was 1.9%; in experiment [2], 1.17%; in experiment [3], -2.29%.

Consider `N#Cc1ccc(NC2(C(=O)N3CCN(c4cccc(Cl)c4)CC3)CC2)c2ccccc12`, for which the inhibition in experiment [1] was 2.79%; in experiment [2], 2.36%; in experiment [3], 0.86%.

As to `Cc1ccc(/C=C/C(=O)NCCCCCN2CCN(C(=O)Nc3ccc(Cl)c(C(F)(F)F)c3)CC2)cc1`, the inhibition in experiment [1] was 4.47%; in experiment [2], -0.2%; in experiment [3] it was 0.88%.

On to `COC(=O)c1ccc(NC(=O)Nc2cccc(CCNCc3ccccc3)c2)cc1`, for which the figures for the inhibition in experiment [1], in experiment [2] and in experiment [3] were -0.06%, -0.8% and -1.41%, respectively.

For `CC(=O)Nc1ncc(C(=O)Nc2cccc(-c3ccc(-c4nc5ccccc5[nH]4)cc3)c2)s1`, the inhibition in experiment [1] was 1.69%; in experiment [2] it was 1.26%; in experiment [3], 1.08%.

On to `Cc1ccc(O)cc1Nc1ccnc2cc(-c3csc(CN4CCN(C)CC4)n3)ccc12`, for which the results for the inhibition in experiment [1], in experiment [2] and in experiment [3] were 8.26%, 5.93% and 5.57%, respectively.

Take `CCCC(C)n1ccc2c3c(N)nc(N)nc3ccc21` (stereo not drawn): the inhibition turned out to be 47.3% in experiment [1], 56.9% in experiment [2] and 29.7% in experiment [3].

As for `CN1CCC(COc2ccc(CN3CCC(NC(=O)c4cccc(Cl)c4)CC3)cc2)CC1`, the inhibition in experiment [1] turned out to be 2.48%; in experiment [2] it was 3.13%; in experiment [3] it was 0.42%.

Regarding `N#Cc1cccc(Nc2ncc3c(-c4cccc(NC(=O)Cc5cccc(Cl)c5)c4)c[nH]c3n2)c1`, the inhibition was found to be 3.15% in experiment [1], 2.53% in experiment [2] and 0.18% in experiment [3].

Turning to `CC(Cc1ccc(OCCN2CCN(c3ccc(Cl)cc3)CC2)cc1)NCC(O)c1cccc(C(F)(F)F)c1` (stereo not drawn), the inhibition is -2.36% in experiment [1], -1.57% in experiment [2] and 0.07% in experiment [3].

On to `Brc1cc2c(cc1C=NNc1nc(=Nc3ccccc3)[nH]c(=Nc3ccccc3)[nH]1)OCO2`, for which the results for the inhibition in experiment [1], in experiment [2] and in experiment [3] were 3.97%, 3.42% and -2.12%, respectively.

With `CNC(=O)Cc1ccc(C(=O)Nc2cccc(-c3ccc(-c4nc5cccc(C)c5[nH]4)s3)c2)cc1`, the inhibition was determined as 3.65% in experiment [1], 2.74% in experiment [2] and 1.79% in experiment [3].

`O=C(NCCN1CCOCC1)c1ccc(N2CCC(Oc3ccc4ccccc4c3)CC2)nc1`: the inhibition in experiment [1] was 7.02%; in experiment [2], 6.04%; in experiment [3], 6.12%.

Take `COc1cc(OC)cc(-c2nc3ccc(OCCN(C)C)c(C#N)c3[nH]2)c1`: the results for the inhibition in experiment [1], in experiment [2] and in experiment [3] were 0.95%, 4.09% and 2.21%, respectively.

Turning to `COc1ccc(S(=O)(=O)NCCC2CCN(CCCCCNC(=O)C=Cc3ccc(Cl)c(Cl)c3)CC2)cc1`, the inhibition came out at 2.06% in experiment [1], 2.12% in experiment [2] and 1.49% in experiment [3].

With `Cc1cc(NCc2ccccc2)nc2cc(O)ccc12`, the inhibition in experiment [1] was 8.52%; in experiment [2], 13.2%; in experiment [3], 7.14%.

In the case of `COc1cc(Br)ccc1N1CCN(CCCCNC(=O)c2ccc(NC(=O)c3ccc(Cl)cc3)cc2)CC1`, the figures for the inhibition in experiment [1], in experiment [2] and in experiment [3] were 2.1%, 2.33% and 1.5%, respectively.

As to `COc1cc(C2CCN(CCCCNC(=O)c3ccc(NC(=O)c4ccc(Cl)c(Cl)c4)cc3)CC2)ccc1OC(C)C`, the figures for the inhibition in experiment [1], in experiment [2] and in experiment [3] were 1.53%, 4.29% and 1.53%, respectively.

As to `CCCNC(=O)c1ccnc(-c2ccc(CNC3Cc4ccccc4C3)cc2)c1`, the inhibition in experiment [1] is 1.45%; in experiment [2] it was 1.35%; in experiment [3] it was -0.22%.

`Cc1cc(CNCCCCCCCNCc2ccc(-c3ccccc3)cc2)ccc1O`: the inhibition turned out to be 0.67% in experiment [1], 1.76% in experiment [2] and 1.05% in experiment [3].

In the case of `CCN(CC)CC#Cc1ccc2[nH]c(C)c(Cl)c(=O)c2c1`, the inhibition in experiment [1] turned out to be 3.66%; in experiment [2], 3.51%; in experiment [3], 4.12%.

On to `COc1cccc(C(NC(=O)c2ccccc2)c2ccc3cccnc3c2O)c1` (stereo not drawn), for which the inhibition in experiment [1] is -0.96%; in experiment [2] it was 2.16%; in experiment [3], -1.64%.

For `CCN(CC)CCCC(C)Nc1ccnc2ccc(OC)cc12` (stereo not drawn), the inhibition was 8.15% in experiment [1], 8.91% in experiment [2] and 8.52% in experiment [3].

Regarding `O=C(NCCCCN1CC=C(c2ccc3c(c2OCc2ccccc2)CCCC3)CC1)c1ccc(-c2ccc(C(F)(F)F)cc2)cc1`, the figures for the inhibition in experiment [1], in experiment [2] and in experiment [3] were -1.51%, -1.29% and -2.15%, respectively.

Consider `Cc1cc(-c2cccc(CNC3CCN(C)CC3)c2)ccc1S(=O)(=O)NCCN1CCCC1`, for which the inhibition in experiment [1] came to 0.26%; in experiment [2] it was 0.15%; in experiment [3], 0.59%.
